{"source": "the supplement of paper PMC7595190", "tested_on": "MV4-11", "test": "CellTox Green cytotoxicity fluorescence relative to DMSO vehicle (fold of vehicle RFU); higher = more cell death (loss of membrane integrity), active = 2 or more", "description": "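Paediatric AML cell lines (MV4-11, CMK, Kasumi-1; 4x10^4 cells/well, 96-well) treated with single compounds from the Selleckchem apoptosis library at 0.01, 0.1 and 1 µM. Cytotoxicity was read with CellTox Green (RFU, Ex 485/Em 520) at 24, 48 and 72 h and normalised to the 0.1% DMSO vehicle. Normalised RFU >= 2 was taken as a successful, cell-killing treatment.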", "note": "Values without a mark were called inactive.", "data": [{"smiles": "COc1cc([C@@H]2c3cc4c(cc3[C@H](O)[C@H]3COC(=O)[C@@H]23)OCO4)cc(OC)c1OC", "note": "[Picropodophyllin]", "values": [{"measurement": "CellTox Green cytotoxicity fluorescence", "setting": "0.01 µM, 24 h", "value": 0.934}, {"measurement": "CellTox Green cytotoxicity fluorescence", "setting": "0.01 µM, 48 h", "value": 0.932}, {"measurement": "CellTox Green cytotoxicity fluorescence", "setting": "0.01 µM, 72 h", "value": 0.939}, {"measurement": "CellTox Green cytotoxicity fluorescence", "setting": "0.1 µM, 24 h", "value": 0.922}, {"measurement": "CellTox Green cytotoxicity fluorescence", "setting": "0.1 µM, 48 h", "value": 0.924}, {"measurement": "CellTox Green cytotoxicity fluorescence", "setting": "0.1 µM, 72 h", "value": 0.931}, {"measurement": "CellTox Green cytotoxicity fluorescence", "setting": "1 µM, 24 h", "value": 1.28}, {"measurement": "CellTox Green cytotoxicity fluorescence", "setting": "1 µM, 48 h", "value": "2.6 (active)"}, {"measurement": "CellTox Green cytotoxicity fluorescence", "setting": "1 µM, 72 h", "value": "3.18 (active)"}]}, {"smiles": "CN[C@@H]1C[C@H]2O[C@@](C)([C@@H]1OC)n1c3ccccc3c3c4c(c5c6ccccc6n2c5c31)C(=O)NC4", "note": "[Staurosporine]", "values": [{"measurement": "CellTox Green cytotoxicity fluorescence", "setting": "0.01 µM, 24 h", "value": 0.985}, {"measurement": "CellTox Green cytotoxicity fluorescence", "setting": "0.01 µM, 48 h", "value": 1.41}, {"measurement": "CellTox Green cytotoxicity fluorescence", "setting": "0.01 µM, 72 h", "value": 1.83}, {"measurement": "CellTox Green cytotoxicity fluorescence", "setting": "0.1 µM, 24 h", "value": 1.01}, {"measurement": "CellTox Green cytotoxicity fluorescence", "setting": "0.1 µM, 48 h", "value": 1.48}, {"measurement": "CellTox Green cytotoxicity fluorescence", "setting": "0.1 µM, 72 h", "value": 1.96}, {"measurement": "CellTox Green cytotoxicity fluorescence", "setting": "1 µM, 24 h", "value": 1.36}, {"measurement": "CellTox Green cytotoxicity fluorescence", "setting": "1 µM, 48 h", "value": "2.34 (active)"}, {"measurement": "CellTox Green cytotoxicity fluorescence", "setting": "1 µM, 72 h", "value": "2.42 (active)"}]}, {"smiles": "O=C(O)C(=O)c1cn(Cc2ccccc2)c2ccc(-c3ccc(OC(F)(F)F)cc3)cc12", "note": "[Tiplaxtinin]", "values": [{"measurement": "CellTox Green cytotoxicity fluorescence", "setting": "0.01 µM, 24 h", "value": 1.02}, {"measurement": "CellTox Green cytotoxicity fluorescence", "setting": "0.01 µM, 48 h", "value": 1.02}, {"measurement": "CellTox Green cytotoxicity fluorescence", "setting": "0.01 µM, 72 h", "value": 1.04}, {"measurement": "CellTox Green cytotoxicity fluorescence", "setting": "0.1 µM, 24 h", "value": 1.01}, {"measurement": "CellTox Green cytotoxicity fluorescence", "setting": "0.1 µM, 48 h", "value": 1.02}, {"measurement": "CellTox Green cytotoxicity fluorescence", "setting": "0.1 µM, 72 h", "value": 1.03}, {"measurement": "CellTox Green cytotoxicity fluorescence", "setting": "1 µM, 24 h", "value": 0.997}, {"measurement": "CellTox Green cytotoxicity fluorescence", "setting": "1 µM, 48 h", "value": 1.01}, {"measurement": "CellTox Green cytotoxicity fluorescence", "setting": "1 µM, 72 h", "value": 1}]}, {"smiles": "COc1cc(C)[nH]c(=O)c1CNC(=O)c1c(C)n([C@H](C)C2CCOCC2)c2ccccc12", "values": [{"measurement": "CellTox Green cytotoxicity fluorescence", "setting": "0.01 µM, 24 h", "value": 0.942}, {"measurement": "CellTox Green cytotoxicity fluorescence", "setting": "0.01 µM, 48 h", "value": 0.94}, {"measurement": "CellTox Green cytotoxicity fluorescence", "setting": "0.01 µM, 72 h", "value": 0.941}, {"measurement": "CellTox Green cytotoxicity fluorescence", "setting": "0.1 µM, 24 h", "value": 0.942}, {"measurement": "CellTox Green cytotoxicity fluorescence", "setting": "0.1 µM, 48 h", "value": 0.951}, {"measurement": "CellTox Green cytotoxicity fluorescence", "setting": "0.1 µM, 72 h", "value": 0.957}, {"measurement": "CellTox Green cytotoxicity fluorescence", "setting": "1 µM, 24 h", "value": 0.942}, {"measurement": "CellTox Green cytotoxicity fluorescence", "setting": "1 µM, 48 h", "value": 0.936}, {"measurement": "CellTox Green cytotoxicity fluorescence", "setting": "1 µM, 72 h", "value": 0.948}]}, {"smiles": "COc1ccc2c(c1)/C(=C/c1cnc[nH]1)C(=O)N2", "values": [{"measurement": "CellTox Green cytotoxicity fluorescence", "setting": "0.01 µM, 24 h", "value": 0.929}, {"measurement": "CellTox Green cytotoxicity fluorescence", "setting": "0.01 µM, 48 h", "value": 0.92}, {"measurement": "CellTox Green cytotoxicity fluorescence", "setting": "0.01 µM, 72 h", "value": 0.921}, {"measurement": "CellTox Green cytotoxicity fluorescence", "setting": "0.1 µM, 24 h", "value": 0.92}, {"measurement": "CellTox Green cytotoxicity fluorescence", "setting": "0.1 µM, 48 h", "value": 0.94}, {"measurement": "CellTox Green cytotoxicity fluorescence", "setting": "0.1 µM, 72 h", "value": 0.941}, {"measurement": "CellTox Green cytotoxicity fluorescence", "setting": "1 µM, 24 h", "value": 0.987}, {"measurement": "CellTox Green cytotoxicity fluorescence", "setting": "1 µM, 48 h", "value": 1.03}, {"measurement": "CellTox Green cytotoxicity fluorescence", "setting": "1 µM, 72 h", "value": 1.05}]}]}
